Consider 15 sequences from paper PMC3218832.

Assay in all cases: protein binding microarray; high values mean tight binding
Common to all, as to conditions: dsDNA, one strand shown

Experiment [1] deals with RELARELA (p65 homodimer) (Homo sapiens, UniProt Q04206 1-307).
Experiment [2] concerns the target p50p50 homodimer (Homo sapiens, UniProt P19838 7-356).
Experiment [3] addresses T1, p52p52 homodimer (Homo sapiens, UniProt Q00653 4-332).
T1 sequence: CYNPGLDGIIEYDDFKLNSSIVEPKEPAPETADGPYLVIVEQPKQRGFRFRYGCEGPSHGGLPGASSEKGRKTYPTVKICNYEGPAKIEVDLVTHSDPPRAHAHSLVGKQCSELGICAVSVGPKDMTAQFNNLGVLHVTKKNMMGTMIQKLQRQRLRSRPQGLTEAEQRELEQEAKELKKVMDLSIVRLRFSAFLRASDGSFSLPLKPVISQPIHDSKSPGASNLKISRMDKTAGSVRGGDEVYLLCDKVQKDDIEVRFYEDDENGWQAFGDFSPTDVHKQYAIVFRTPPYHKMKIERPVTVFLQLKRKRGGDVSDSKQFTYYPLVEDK

Experiment [4] addresses RELA (p65) subunit of heterodimer;p50 subunit (Homo sapiens;Homo sapiens, UniProt Q04206;P19838 1-307;7-356).
Experiment [5] concerns the target RELA (p65) subunit of heterodimer;p52 subunit (Homo sapiens;Homo sapiens, UniProt Q04206;Q00653 1-307;4-332).
For experiment [6], the target named is RELB subunit;p50 subunit (Homo sapiens;Homo sapiens, UniProt Q01201;P19838 120-401;7-356).
The target in experiment [7] is T2, RELB subunit;p52 subunit (Homo sapiens;Homo sapiens, UniProt Q01201;Q00653 120-401;4-332).
T2 sequence 1: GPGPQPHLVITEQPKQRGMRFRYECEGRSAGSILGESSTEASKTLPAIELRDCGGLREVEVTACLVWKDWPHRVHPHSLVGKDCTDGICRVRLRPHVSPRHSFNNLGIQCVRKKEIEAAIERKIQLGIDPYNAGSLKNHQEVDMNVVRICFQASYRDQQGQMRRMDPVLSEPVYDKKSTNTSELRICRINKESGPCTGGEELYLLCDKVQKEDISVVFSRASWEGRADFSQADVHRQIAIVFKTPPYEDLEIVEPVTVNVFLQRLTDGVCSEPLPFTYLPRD
T2 sequence 2: T1 sequence

The target in experiment [8] is C-Rel subunit;p50 subunit (Homo sapiens;Homo sapiens, UniProt Q04864;P19838 1-285;7-356).
Experiment [9] addresses T3, C-Rel subunit;p52 subunit (Homo sapiens;Homo sapiens, UniProt Q04864;Q00653 1-285;4-332).
T3 sequence 1: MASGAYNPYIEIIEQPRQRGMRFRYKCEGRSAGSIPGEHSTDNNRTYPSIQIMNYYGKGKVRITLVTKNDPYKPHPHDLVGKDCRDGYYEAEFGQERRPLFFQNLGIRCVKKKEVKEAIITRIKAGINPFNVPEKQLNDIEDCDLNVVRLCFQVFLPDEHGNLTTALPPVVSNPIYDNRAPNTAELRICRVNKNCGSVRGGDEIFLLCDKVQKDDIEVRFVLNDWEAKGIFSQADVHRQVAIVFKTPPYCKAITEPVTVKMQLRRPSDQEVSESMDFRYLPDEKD
T3 sequence 2: T1 sequence

Chain of p50p50 homodimer (P19838 7-356): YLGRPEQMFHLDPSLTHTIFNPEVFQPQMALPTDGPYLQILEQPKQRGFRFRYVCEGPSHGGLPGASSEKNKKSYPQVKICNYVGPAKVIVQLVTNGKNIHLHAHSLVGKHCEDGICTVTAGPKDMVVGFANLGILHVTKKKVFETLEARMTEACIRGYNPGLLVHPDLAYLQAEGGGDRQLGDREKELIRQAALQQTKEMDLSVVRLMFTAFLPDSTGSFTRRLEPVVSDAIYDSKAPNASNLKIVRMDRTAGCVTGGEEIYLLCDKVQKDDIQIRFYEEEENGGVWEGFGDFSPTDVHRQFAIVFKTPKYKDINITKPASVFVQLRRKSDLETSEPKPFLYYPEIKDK
Chain of RELA (p65) subunit of heterodimer;p50 subunit (Q04206 1-307, chain 1 of 2): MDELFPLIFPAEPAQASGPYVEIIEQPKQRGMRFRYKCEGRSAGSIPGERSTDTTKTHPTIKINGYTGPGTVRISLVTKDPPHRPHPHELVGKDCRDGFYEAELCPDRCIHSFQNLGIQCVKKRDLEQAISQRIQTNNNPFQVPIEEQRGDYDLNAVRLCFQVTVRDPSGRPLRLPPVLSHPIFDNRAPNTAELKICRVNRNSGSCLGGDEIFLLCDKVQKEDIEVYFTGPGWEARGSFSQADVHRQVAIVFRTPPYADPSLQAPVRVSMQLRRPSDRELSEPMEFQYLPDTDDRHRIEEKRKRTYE
Chain of RELA (p65) subunit of heterodimer;p50 subunit (P19838 7-356, chain 2 of 2): as the sequence (P19838 7-356) above
Chain of RELARELA (p65 homodimer) (Q04206 1-307): as the sequence (Q04206 1-307, chain 1 of 2) above

Regarding AAAGGAACCCC, the binding signal in experiment [1] was -0.25 z-score; in [2] it was 0.367 z-score; in experiment [3], 0.122 z-score; in experiment [4], 0.18 z-score; in experiment [5], 0.127 z-score; in experiment [6], 0.118 z-score. Besides, the binding signal in experiment [7] amounted to 0.351 z-score; in experiment [8] it was 0.41 z-score; in experiment [9] it was 0.175 z-score.
Turning to GGATGACTCCC, the binding signal in experiment [1] was -0.304 z-score; in experiment [2], -0.794 z-score; in experiment [3] it was -0.473 z-score; in [4], -0.49 z-score; in [5], -0.701 z-score; in experiment [6] it was -0.618 z-score. For the same sequence, the figures for the binding signal in experiment [7], in [8] and in [9] were -0.826 z-score, -0.932 z-score and -0.692 z-score, respectively.
Consider CGGGACTCCCC, for which the binding signal stood at 1.91 z-score in [1]; 0.81 z-score in experiment [2]; 2.76 z-score in experiment [3]; 1.88 z-score in experiment [4]; 1.9 z-score in experiment [5]; 1.59 z-score in experiment [6]. Further, the binding signal in experiment [7] came out at 1.87 z-score; in [8], 1.93 z-score; in experiment [9] it was 2.5 z-score.
Consider AAGTTAGTCCT, for which the binding signal in experiment [1] is -0.0878 z-score; in experiment [2], -1.56 z-score; in experiment [3] it was -0.552 z-score; in experiment [4], -1.02 z-score; in experiment [5], -0.842 z-score; in experiment [6], -1.03 z-score. Moreover, the binding signal in experiment [7] is -0.752 z-score; in [8], -1 z-score; in experiment [9] it was -0.837 z-score.
Consider GGAAATGTCCC, for which the binding signal came to 1.93 z-score in experiment [1]; 0.902 z-score in experiment [2]; 1.14 z-score in [3]; 1.27 z-score in [4]; 1.05 z-score in experiment [5]; 0.938 z-score in experiment [6]. Besides, the binding signal in experiment [7] worked out at 0.986 z-score; in experiment [8], 0.9 z-score; in [9], 0.975 z-score.
Regarding GGATTCATCCT, the binding signal in [1] was -0.727 z-score; in experiment [2] it was -2.29 z-score; in [3], -0.817 z-score; in experiment [4], -1.18 z-score; in experiment [5], -0.991 z-score; in experiment [6], -1.18 z-score. Moreover, the binding signal was -0.967 z-score in experiment [7], -1.49 z-score in [8] and -0.792 z-score in experiment [9].
In the case of AGGTGCGTCCT, the binding signal in [1] was -0.881 z-score; in experiment [2], -0.757 z-score; in experiment [3] it was -0.281 z-score; in experiment [4] it was -0.82 z-score; in [5] it was -0.633 z-score; in experiment [6] it was -0.695 z-score. In addition, the binding signal is -0.608 z-score in [7], -1.1 z-score in [8] and -0.46 z-score in experiment [9].
For GAGGACGTCCC, the binding signal worked out at 0.381 z-score in experiment [1]; 0.144 z-score in experiment [2]; 0.388 z-score in experiment [3]; 0.0977 z-score in [4]; 0.262 z-score in experiment [5]; 0.14 z-score in experiment [6]. The binding signal in experiment [7] was determined as 0.0168 z-score; in [8] it was 0.15 z-score; in [9], 0.205 z-score.
As to AAGAGAGTCCT, the binding signal in experiment [1] was 0.889 z-score; in experiment [2], -0.892 z-score; in [3], -0.435 z-score; in experiment [4], -0.32 z-score; in experiment [5], -0.676 z-score; in experiment [6], -0.818 z-score. The binding signal was -0.673 z-score in experiment [7], -0.59 z-score in experiment [8] and -0.442 z-score in [9].
In the case of GAGATTGCCCC, the binding signal in experiment [1] turned out to be 0.817 z-score; in [2] it was 0.318 z-score; in [3], 0.0909 z-score; in experiment [4] it was 0.951 z-score; in experiment [5], 0.468 z-score; in experiment [6], 0.435 z-score. Moreover, the binding signal in experiment [7] amounted to 0.366 z-score; in experiment [8], 1.1 z-score; in [9], 0.621 z-score.
For AAGTATGCCCC, the binding signal was 0.441 z-score in experiment [1]; 0.0869 z-score in experiment [2]; -0.0889 z-score in experiment [3]; 0.289 z-score in experiment [4]; 0.0585 z-score in [5]; 0.197 z-score in experiment [6]. The values for the binding signal in experiment [7], in experiment [8] and in experiment [9] were 0.2 z-score, 0.628 z-score and 0.354 z-score, respectively.
AGATTTATCCC: the binding signal is -0.076 z-score in experiment [1]; -0.338 z-score in experiment [2]; -0.0792 z-score in experiment [3]; -0.321 z-score in experiment [4]; -0.11 z-score in [5]; -0.291 z-score in experiment [6]. The binding signal in experiment [7] is -0.135 z-score; in [8], 0.062 z-score; in experiment [9] it was -0.0889 z-score.
CAGGATATCCC: the binding signal is 0.644 z-score in [1]; -0.266 z-score in experiment [2]; -0.111 z-score in experiment [3]; -0.14 z-score in experiment [4]; -0.0926 z-score in experiment [5]; -0.231 z-score in experiment [6]. Also, the binding signal was -0.211 z-score in [7], -0.116 z-score in experiment [8] and -0.032 z-score in [9].
Take AAATAGATCCC: the binding signal was -0.751 z-score in experiment [1]; -0.68 z-score in [2]; -0.334 z-score in [3]; -0.662 z-score in experiment [4]; -0.554 z-score in experiment [5]; -0.403 z-score in [6]. For the same sequence, the binding signal was -0.661 z-score in [7], -0.87 z-score in [8] and -0.679 z-score in experiment [9].
As to GAATACTCCCC, the binding signal in [1] was found to be 0.403 z-score; in [2], 0.933 z-score; in [3], 0.502 z-score; in experiment [4], 0.707 z-score; in [5], 0.752 z-score; in experiment [6], 0.8 z-score. Also, the binding signal turned out to be 0.628 z-score in [7], 0.806 z-score in [8] and 0.479 z-score in experiment [9].
